Compound activity: PubChem, Broad Institute
This is a sample that favours compounds with a hit; in the whole collection about 4% have one here.
Wnt act = activates Wnt/beta-catenin signaling in a reporter cell assay | activator, plate reader | activation, % at 9.35 µM | 300,000 tested, 1.2% active; in the data active = activation above about 30%, passing the limit was not always enough; inconclusive = no clear call, values can overlap the other calls
PAX8 inh HTS = inhibitors of PAX8 transcriptional activity in RMG-I cells; 360,000 tested, 1.2% active; RMG-I TPO-luciferase reporter, SteadyGlo, 24 h; inhibition, % at 12.6 µM;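 active = mean replicate inhibition at least 60% with every replicate also reaching 60%; inconclusive = only one of the two criteria is met; inactive = mean below 60% and not all replicates reaching 60%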;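 note: luciferase light reporting Pax8 driven TPO promoter activity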
MITF TRPM1 HTS = activators of MITF-driven TRPM1 promoter activity in SK-MEL-5 cells | activation, % at 12.5 µM | 300,000 tested, 0.75% active | SK-MEL-5 TRPM1-promoter luciferase, 24 h; % of positive control, neutral wells = 0;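 active = mean activation of at least 80% with every replicate also reaching 80%; inconclusive = mean reaches 80% but some replicate falls short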
EWS-Fli block = EWS/Fli transcriptional activity inhibition. A673 NR0B1-luciferase reporter, viability-normalised. 350,000 tested, 0.67% active. AID 651661. inhibition, % at 12.6 µM;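 active = mean inhibition of at least 50% after viability correction, with every replicate also passing that limit; inconclusive = mean reaches 50% but only one of two replicates passes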;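 note: firefly luciferase signal divided by Alamar Blue viability fluorescence both relative to DMSO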
MITF TRPM1 inh = MITF TRPM1 promoter inhibition in SK-MEL-5 cells; 330,000 tested, 0.83% active; SK-MEL-5 TRPM1 promoter luciferase, 24 h; inhibition, % at 12.5 µM;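 active = mean inhibition across replicates of 60% or more, whatever share of single replicates reaches that level; inconclusive = some that reach 60%, reason not given; inactive = mean inhibition across replicates below 60%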
esBAF inh = blocks esBAF chromatin remodeling in mouse ES cells. 350,000 tested, 2% active. AID 602393. reporter increase, % at 12.5 µM. Bmi1-luciferase knock-in reporter, 24 h; 100% = twice the neutral-well signal; in the data active = activation above about 40%; inconclusive = no clear call, values can overlap the other calls;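 note: a rise in the Bmi1 reporter signal indicates esBAF inhibition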
Hits are given with their value; n = inactive; u = inconclusive; x = not tested or not shown; ! = not active in a repeat.

SMILES	Wnt act	PAX8 inh HTS	MITF TRPM1 HTS	EWS-Fli block	MITF TRPM1 inh	esBAF inh
CN=c1scc(-c2ccc(F)cc2)n1/N=C/c1ccc(O)c(O)c1	n	66	n	n	68	x
CCN(CC)CC(=O)Nc1ccc(C)cc1Br	n	x	n	x	n	n
Cc1csc(NC(=O)CSc2nnc(-c3ccc(Cl)cc3)n2N)n1	x	x	n	x	n	n
CO[C@@H]1CN(C)C(=O)c2cc(NC(C)=O)ccc2OC[C@H](C)N(Cc2cccc(F)c2)C[C@H]1C	x	n	x	n	x	n
CCOC(=O)c1cnc2c(-c3ccccc3)cnn2c1N	38	n	n	x	n	n
Cc1ccc(S(=O)(=O)N/N=C2/CC(c3ccccc3)Oc3ccccc32)cc1[N+](=O)[O-] (stereo not drawn)	x	x	x	x	n	41
CCc1ccc(/C=C/c2c[nH]c3ccccc23)[n+](CC)c1	n	67	n	n	n	x
O=c1cccccc1NCc1ccccc1	n	n	x	x	n	n
Cc1c(C(=O)N2CCN(C(=O)c3ccccc3)CC2)oc2ccc(F)cc12	n	n	n	n	n	n
O=C(Nc1ccc(Cl)cn1)Nc1ccccc1Cl	n	n	n	n	n	35.4
COc1ccc(NC(=O)c2cc(CC(C)C)on2)cc1OC	n	n	x	n	x	50.4
CNC(=O)C[C@H]1CC[C@@H]2[C@@H](COc3ccc(NC(=O)c4ccc(F)cc4)cc3C(=O)N2C)O1	x	n	x	n	x	n
Cc1nc(N2CCN(S(=O)(=O)c3ccccc3C#N)CC2)c2c(-c3cccs3)csc2n1	n	72	n	n	n	n
CCc1sc(C(=O)Nc2nccs2)cc1C	47	n	n	n	n	n
NC(=O)C1CC(=O)N(c2ccc(OCC(=O)Nc3ccc(F)cc3)cc2)C1 (stereo not drawn)	n	n	n	n	n	n
COc1cc(C(=O)NCCOc2ccccc2)cc(OC)c1OC	n	n	n	n	n	n
COc1ccc(-c2ccc3c(c2)[C@@H]2[C@@H](CCN2C(=O)Cc2cccnc2)[C@@H](CO)N3C)cc1	x	n	x	n	x	n
C[C@H](CO)N1C[C@H](C)[C@@H](CN(C)Cc2ccc(-c3ccccc3)cc2)Oc2c(NC(=O)Nc3ccc4c(c3)OCO4)cccc2C1=O	n	n	n	n	n	43!
Nc1ccccc1-c1nc2ccccc2[nH]c1=O	n	n	n	n	n	53.0
CCCOCCOC(=O)c1[nH]c2c(c1C)C(=O)CC(c1cc(OC)ccc1OC)C2 (stereo not drawn)	n	n	n	56	n	n
C[C@@H]1CN([C@H](C)CO)C(=O)c2cc(C#CC3CC3)cnc2O[C@H]1CN(C)C(=O)c1ccncc1	x	x	x	n	x	x
CN(C)C1CCN(Cc2cc(COCc3ccccc3)c3cccnc3c2O)C1 (stereo not drawn)	x	x	n	x	73	n
COc1ccc(-c2ccc3c(c2)[C@H]2[C@H](CCN2C(=O)Cc2cccnc2)[C@H](CO)N3C)cc1	x	86	x	n	x	n
C(=N\Nc1ccccc1)/c1ccc(N2CCOCC2)cc1	x	x	108.9	x	n	n
O=C(C[C@H]1CC[C@H](NS(=O)(=O)c2ccc(F)cc2)[C@H](CO)O1)NCc1ccccc1F	x	x	x	n	x	x
SMILES	Wnt act	PAX8 inh HTS	MITF TRPM1 HTS	EWS-Fli block	MITF TRPM1 inh	esBAF inh
O=[N+]([O-])c1cc(CN2CCCC2)c2cccnc2c1O	x	x	n	x	n	x
C[C@@H]1CN([C@H](C)CO)C(=O)c2cc(NC(=O)Nc3ccc(F)cc3)ccc2O[C@@H](C)CCCCO[C@@H]1CN(C)Cc1ccc(Cl)c(Cl)c1	x	85.2	x	n	x	n
COc1ccc(C(=O)/C=C/Nc2cc(C)on2)c(OC)c1	x	x	x	x	n	66.2
CCCc1cc(C(=O)Nc2nnc(C)s2)cs1	n	x	85.0	x	n	50.3
CCOc1ccc(-c2cn3ccccc3n2)cc1	n	n	n	n	n	x
C[C@H](CO)N1C[C@H](C)[C@H](CN(C)Cc2ccc(Cl)c(Cl)c2)OCCCC[C@H](C)Oc2ccc(NC(=O)Nc3ccccc3)cc2C1=O	x	99.5	x	n	x	n
NC(=O)C1CC(=O)N(c2ccc(OCC(=O)Nc3ccccc3F)cc2)C1 (stereo not drawn)	34	n	n	n	n	n
CO[C@H]1CN(C)C(=O)c2cc(NC(=O)C3CC3)ccc2OC[C@H](C)N(C(=O)CN2CCOCC2)C[C@H]1C	x	n	x	n	x	n
C(=N\Nc1nc2ccccc2[nH]1)/c1cccs1	51	n	n	x	n	67
CNC[C@@H]1OCCCC[C@H](C)Oc2ccc(N(C)C)cc2C(=O)N([C@@H](C)CO)C[C@H]1C	x	n	x	n	x	n
C/C(=N\NC(=O)C(c1ccccc1)c1ccccc1)c1ccccn1	x	77	n	x	x	x
O=C(C[C@@H]1C[C@H]2c3cc(NC(=O)C4CCOCC4)ccc3O[C@H]2[C@@H](CO)O1)NCc1ccccc1	x	n	x	n	x	n
Clc1ccc(CN=C2Nc3ccccc3CS2)cc1	63.6	n	x	x	n	55.6
O=C(NCC[C@@H]1CC[C@@H](NC(=O)c2ccncc2)[C@H](CO)O1)Nc1ccc(Cl)cc1	x	n	x	n	x	n
CC(=O)c1ccc(OCc2cc(C(=O)N(C)Cc3cc(C)no3)no2)cc1	n	n	n	x	n	62
O=[N+]([O-])c1ccc2cn(-c3ccccc3)nc2c1	n	n	n	n	n	61.0
CCNC(=O)C[C@H]1CC[C@H]2[C@@H](COc3ccc(NC(=O)Nc4cccc(C#N)c4)cc3C(=O)N2C)O1	x	n	x	n	x	n
C[C@H](CO)N1C[C@H](C)[C@H](CN(C)Cc2cccnc2)Oc2cc(C#CCN(C)C)ccc2S1(=O)=O	x	x	x	n	x	n
CO[C@H]1CN(C)C(=O)c2cc(NC(C)=O)ccc2OC[C@H](C)N(C(=O)Cc2cccnc2)C[C@@H]1C	x	n	x	n	x	n
CCc1ccccc1NC(=O)c1cnn(-c2ccccc2)c1C	n	n	n	n	n	n
CC1=NN(c2ccccc2)C(=O)/C1=C/c1ccc[nH]1	x	n	n	x	n	50
COc1ccc(S(=O)(=O)N(C)C[C@@H]2OCCCC[C@H](C)Oc3ccc(NS(=O)(=O)c4ccccc4)cc3C(=O)N([C@@H](C)CO)C[C@H]2C)cc1	x	n	x	n	x	n
COc1ccc(-c2ccc3n(c2=O)C[C@@H]2[C@@H](CO)[C@H](C(=O)NC4Cc5ccccc5C4)N[C@H]32)cc1	x	66	x	n	x	n
CN1C(=O)c2cc(NC(=O)Cc3cccs3)ccc2OC[C@H]2O[C@H](CC(=O)N[C@H]3CCN(Cc4ccccc4)C3)CC[C@@H]21	x	n	x	n	x	n
CC(C)NC(=O)Nc1cccc2c1O[C@@H](CN(C)CC1CCCCC1)[C@H](C)CN([C@@H](C)CO)C2=O	x	x	x	n	x	x
SMILES	Wnt act	PAX8 inh HTS	MITF TRPM1 HTS	EWS-Fli block	MITF TRPM1 inh	esBAF inh
CCC1([N+](=O)[O-])COC(C=Cc2ccccc2)OC1 (stereo not drawn)	n	n	n	n	n	54.0
NCC[C@H]1CC[C@H](NC(=O)C2CCCCC2)[C@@H](CO)O1	x	n	x	n	x	n
C[C@H]1CN([C@@H](C)CO)C(=O)c2cc(NS(=O)(=O)c3cn(C)cn3)ccc2O[C@H]1CN(C)C(=O)NC1CCCCC1	x	x	x	n	x	n
CCCn1c(N)nc2ccccc21	n	n	n	x	n	n
CCOC(=O)c1cnn(-c2ccccc2)c1NC(=O)c1ccccc1C	39	x	n	x	n	n
C[C@@H]1CN([C@@H](C)CO)C(=O)c2cc(-c3ccccc3F)cnc2O[C@@H]1CN(C)C(=O)C1CCOCC1	x	n	x	n	x	n
COc1ccc(-c2ccc3n(c2=O)C[C@H]2[C@H](CO)[C@@H](C(=O)N(C)C)[C@@H]3N2Cc2ccncc2)cc1	x	n	x	n	x	n
O=C(C[C@H]1C[C@H]2c3cc(NS(=O)(=O)c4ccc(F)cc4)ccc3O[C@H]2[C@@H](CO)O1)N1CCOCC1	x	n	x	n	x	n
